The test system of experiment [1] is PRMT1 (protein arginine N-methyltransferase 1). Put plainly: PRMT1 binders on small-molecule microarrays, primary screen, biochemical, small-molecule microarray, 635 nm fluorescence (AID 1088).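 Also: binding of Prmt1 protein to compounds spotted on small-molecule microarray slides.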 Particulars: small-molecule microarray binding, higher = more signal.
Experiment [2] is described as follows: yeast growth modulation, basal conditions, primary screen, YJM789 clinical isolate, OD600, 24 h (AID 1089).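 Also: growth of clinical yeast isolate S. cerevisiae YJM 789 seeded 1000 cells per well; test concentration not given here.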 Particulars: S. cerevisiae YJM789 growth, higher = more signal, called active from +8 up or from −8 down.
A short description of experiment [3]: fission yeast growth modulation, primary screen, strain 972, OD600, 24 h, no modulator (AID 1090).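 Also: basal condition with compound alone and no growth modifier present; test concentration not given here.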 Particulars: S. pombe 972 growth, higher = more signal, called active from +8 up or from −8 down.
Experiment [4] in a line: S. cerevisiae growth modulation with rapamycin, primary screen, strain BY4716, OD600, 96 h (AID 1091). Also: test concentration not given here. Particulars: higher = more signal, called active from +8 up or from −8 down.
Experiment [5] has as its target Torsin-1A-interacting protein 2 (Homo sapiens) (UniProt Q8NFQ8). Put plainly: LULL1 binders on small-molecule microarray, primary screen, cell lysate, human LULL1 lysate, 635/667 nm fluorescence (AID 1092).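 Also: probe is lysate of COS7 cells overexpressing human LULL1; score merges per-feature 667 nm fluorescence with signal-to-noise.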 As to conditions: hLULL1 lysate binding, 635 nm fluorescence, higher = more signal.
The nature of experiment [6]: E. coli growth modulation, two-sided OD650, primary screen, E. coli filamentation project, strain DRC41, 24 h (AID 1093).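 Also: MC1000 strain lacking acrAB efflux and sulA so SOS filamentation is blocked; test concentration not given here.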 Particulars: OD650, 24 h, higher = more signal, called active from +8 up or from −8 down.
Experiment [7] is described as follows: small-molecule microarray binders of probe aLefty2, primary screen, biochemical, biotinylated probe, 635/667 nm fluorescence (AID 1094).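 Also: score merges spot fluorescence near 667 nm with spot signal-to-noise ratio.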 As to conditions: higher = more signal.
Experiment [8] concerns Noggin (protein binding on small-molecule microarray). Nature of the experiment: Noggin binders on small-molecule microarray, primary screen, biochemical, 635/667 nm fluorescence (AID 1095).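 Also: score merges 667 nm feature fluorescence with signal to noise over triplicate slides.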 As to conditions: 635 nm fluorescence, higher = more signal.
For experiment [9], the target named is Neurogenic locus notch homolog protein 3 (Homo sapiens) (UniProt Q9UM47). Put plainly: NOTCH3 binders on small-molecule microarray, primary screen, biochemical, 635/667 nm fluorescence (AID 1096). Particulars: NOTCH3 binding, 635 nm fluorescence, higher = more signal.
Sequence of Neurogenic locus notch homolog protein 3 (Homo sapiens) (Q9UM47 whole entry, looked up): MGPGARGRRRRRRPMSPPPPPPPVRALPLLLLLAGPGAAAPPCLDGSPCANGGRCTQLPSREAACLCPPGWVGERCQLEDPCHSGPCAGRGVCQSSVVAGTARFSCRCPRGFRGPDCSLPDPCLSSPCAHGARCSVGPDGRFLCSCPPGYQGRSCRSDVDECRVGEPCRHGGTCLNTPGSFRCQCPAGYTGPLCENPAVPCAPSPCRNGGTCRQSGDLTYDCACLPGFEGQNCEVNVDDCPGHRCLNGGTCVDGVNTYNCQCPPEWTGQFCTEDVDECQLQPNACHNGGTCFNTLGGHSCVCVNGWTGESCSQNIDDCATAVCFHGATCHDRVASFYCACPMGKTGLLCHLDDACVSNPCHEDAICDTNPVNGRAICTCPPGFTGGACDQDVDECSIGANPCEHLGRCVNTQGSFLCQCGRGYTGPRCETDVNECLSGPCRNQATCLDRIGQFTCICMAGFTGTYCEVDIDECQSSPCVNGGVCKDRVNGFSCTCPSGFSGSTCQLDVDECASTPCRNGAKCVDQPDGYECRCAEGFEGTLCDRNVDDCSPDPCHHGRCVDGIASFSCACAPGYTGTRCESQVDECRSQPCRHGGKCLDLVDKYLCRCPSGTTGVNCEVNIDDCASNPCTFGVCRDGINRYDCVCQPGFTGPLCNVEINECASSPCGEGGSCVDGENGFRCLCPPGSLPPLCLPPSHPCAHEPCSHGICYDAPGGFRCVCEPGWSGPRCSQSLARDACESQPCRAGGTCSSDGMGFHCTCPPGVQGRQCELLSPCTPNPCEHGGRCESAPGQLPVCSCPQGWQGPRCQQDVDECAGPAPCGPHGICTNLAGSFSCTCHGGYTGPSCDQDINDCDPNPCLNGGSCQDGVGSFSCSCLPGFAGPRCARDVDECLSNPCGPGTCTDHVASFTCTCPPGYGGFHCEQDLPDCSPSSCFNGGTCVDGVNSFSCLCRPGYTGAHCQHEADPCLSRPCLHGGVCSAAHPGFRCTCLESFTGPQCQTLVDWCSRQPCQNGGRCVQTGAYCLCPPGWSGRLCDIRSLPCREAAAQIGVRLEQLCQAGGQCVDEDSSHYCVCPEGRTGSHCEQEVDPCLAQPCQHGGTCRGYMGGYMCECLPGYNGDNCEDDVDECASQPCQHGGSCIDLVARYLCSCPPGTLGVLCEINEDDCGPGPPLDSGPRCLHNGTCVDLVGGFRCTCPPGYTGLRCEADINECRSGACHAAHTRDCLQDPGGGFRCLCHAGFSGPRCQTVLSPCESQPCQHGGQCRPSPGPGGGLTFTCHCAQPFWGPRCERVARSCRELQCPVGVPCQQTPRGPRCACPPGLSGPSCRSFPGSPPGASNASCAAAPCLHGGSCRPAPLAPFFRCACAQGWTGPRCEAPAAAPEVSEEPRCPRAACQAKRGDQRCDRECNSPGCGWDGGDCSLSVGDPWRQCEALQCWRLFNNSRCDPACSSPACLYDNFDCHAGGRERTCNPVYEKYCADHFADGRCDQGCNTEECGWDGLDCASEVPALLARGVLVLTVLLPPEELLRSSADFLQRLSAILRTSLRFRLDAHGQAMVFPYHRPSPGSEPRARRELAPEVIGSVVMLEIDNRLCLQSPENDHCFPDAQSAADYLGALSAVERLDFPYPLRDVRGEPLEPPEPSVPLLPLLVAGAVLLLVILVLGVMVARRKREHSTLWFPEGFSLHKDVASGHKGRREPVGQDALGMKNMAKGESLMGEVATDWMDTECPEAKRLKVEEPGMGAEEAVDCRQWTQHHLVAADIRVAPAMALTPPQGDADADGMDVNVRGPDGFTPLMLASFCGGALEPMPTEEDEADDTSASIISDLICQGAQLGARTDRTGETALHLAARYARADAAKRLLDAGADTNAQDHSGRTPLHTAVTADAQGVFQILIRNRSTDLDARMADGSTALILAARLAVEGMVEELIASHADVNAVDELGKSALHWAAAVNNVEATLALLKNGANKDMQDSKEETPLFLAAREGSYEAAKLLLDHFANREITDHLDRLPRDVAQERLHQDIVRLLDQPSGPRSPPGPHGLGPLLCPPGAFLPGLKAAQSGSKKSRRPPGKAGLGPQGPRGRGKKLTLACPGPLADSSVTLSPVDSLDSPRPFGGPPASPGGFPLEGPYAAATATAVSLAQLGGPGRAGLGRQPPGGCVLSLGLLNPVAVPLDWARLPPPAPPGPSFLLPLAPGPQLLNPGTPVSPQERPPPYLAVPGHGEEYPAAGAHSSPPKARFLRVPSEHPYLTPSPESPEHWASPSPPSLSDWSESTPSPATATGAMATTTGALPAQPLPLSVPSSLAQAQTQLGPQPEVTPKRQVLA
A short description of experiment [10]: small-molecule microarray binders of probe aEGFR, primary screen, biochemical, biotinylated probe, 635/667 nm fluorescence (AID 1097).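 Also: probe is a biotinylated anti-EGFR antibody binding compounds printed on slides; score combines fluorescence near 667 nm and signal to noise of each spot.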 Particulars: higher = more signal.
For experiment [11], the system named is Plasmodium falciparum Sir2 (PF13_0152, Sir2A). Nature of the experiment: pfSir2 binders on small-molecule microarrays, primary screen, biochemical, small-molecule microarray, 635 nm fluorescence (AID 1098).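 Also: score merges spot fluorescence intensity with its signal-to-noise ratio.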 As to conditions: small-molecule microarray binding, fluorescence 635 nm; higher = more signal.
Experiment [12] is described as follows: small-molecule microarray binders of probe aDKK1, primary screen, biochemical, biotinylated probe, 635/667 nm fluorescence (AID 1099).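 Also: score merges 667nm spot fluorescence with signal to noise across triplicate slides; reference of the scale not given here.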 Particulars: higher = more signal.
Experiment [13] in a line: small-molecule microarray binders of probe aCHRDL2, primary screen, biochemical, biotinylated probe, 635/667 nm fluorescence (AID 1100). As to conditions: higher = more signal.
Experiment [14] can be described thus: splicing luciferase reporter signal modulators, primary screen, spliceosome inhibition project, cell-based, HEK293, splice +/- reporter (AID 1101).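 Also: HEK293 cells carrying a splicing-competent luciferase reporter gene; test concentration not given here.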 As to conditions: luminescence, 24 h, higher = more signal, called active from +8 up or from −8 down. In general terms: A reporter such as luciferase makes a cellular process visible.
Experiment [15] addresses Fibroblast growth factor 10 (Homo sapiens) (UniProt O15520). Nature of the experiment: FGF10 binders on small-molecule microarrays, primary screen, biochemical, small-molecule microarray, 635 nm fluorescence (AID 1102). Particulars: FGF10 binding, fluorescence 635 nm, higher = more signal.
The test system of experiment [16] is glycogen synthase kinase-3 (GSK3A per assay name; protocol says GSK3B). Nature of the experiment: GSK3 binders on small-molecule microarrays, primary screen, biochemical, small-molecule microarray, 635 nm fluorescence, GSK3A (AID 1103). Also: the record names both GSK3A and GSK3B. Particulars: small-molecule microarray binding, fluorescence 635 nm; higher = more signal.
The target in experiment [17] is Epidermal growth factor receptor (Homo sapiens) (UniProt P00533). Put plainly: EGFR binders on small-molecule microarrays, primary screen, biochemical, small-molecule microarray, 635 nm fluorescence (AID 1104).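 Also: score merges 667 nm emission intensity with spot signal to noise over triplicate slides.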 As to conditions: EGFR binding, higher = more signal.
Sequence of Epidermal growth factor receptor (Homo sapiens) (P00533 whole entry, looked up): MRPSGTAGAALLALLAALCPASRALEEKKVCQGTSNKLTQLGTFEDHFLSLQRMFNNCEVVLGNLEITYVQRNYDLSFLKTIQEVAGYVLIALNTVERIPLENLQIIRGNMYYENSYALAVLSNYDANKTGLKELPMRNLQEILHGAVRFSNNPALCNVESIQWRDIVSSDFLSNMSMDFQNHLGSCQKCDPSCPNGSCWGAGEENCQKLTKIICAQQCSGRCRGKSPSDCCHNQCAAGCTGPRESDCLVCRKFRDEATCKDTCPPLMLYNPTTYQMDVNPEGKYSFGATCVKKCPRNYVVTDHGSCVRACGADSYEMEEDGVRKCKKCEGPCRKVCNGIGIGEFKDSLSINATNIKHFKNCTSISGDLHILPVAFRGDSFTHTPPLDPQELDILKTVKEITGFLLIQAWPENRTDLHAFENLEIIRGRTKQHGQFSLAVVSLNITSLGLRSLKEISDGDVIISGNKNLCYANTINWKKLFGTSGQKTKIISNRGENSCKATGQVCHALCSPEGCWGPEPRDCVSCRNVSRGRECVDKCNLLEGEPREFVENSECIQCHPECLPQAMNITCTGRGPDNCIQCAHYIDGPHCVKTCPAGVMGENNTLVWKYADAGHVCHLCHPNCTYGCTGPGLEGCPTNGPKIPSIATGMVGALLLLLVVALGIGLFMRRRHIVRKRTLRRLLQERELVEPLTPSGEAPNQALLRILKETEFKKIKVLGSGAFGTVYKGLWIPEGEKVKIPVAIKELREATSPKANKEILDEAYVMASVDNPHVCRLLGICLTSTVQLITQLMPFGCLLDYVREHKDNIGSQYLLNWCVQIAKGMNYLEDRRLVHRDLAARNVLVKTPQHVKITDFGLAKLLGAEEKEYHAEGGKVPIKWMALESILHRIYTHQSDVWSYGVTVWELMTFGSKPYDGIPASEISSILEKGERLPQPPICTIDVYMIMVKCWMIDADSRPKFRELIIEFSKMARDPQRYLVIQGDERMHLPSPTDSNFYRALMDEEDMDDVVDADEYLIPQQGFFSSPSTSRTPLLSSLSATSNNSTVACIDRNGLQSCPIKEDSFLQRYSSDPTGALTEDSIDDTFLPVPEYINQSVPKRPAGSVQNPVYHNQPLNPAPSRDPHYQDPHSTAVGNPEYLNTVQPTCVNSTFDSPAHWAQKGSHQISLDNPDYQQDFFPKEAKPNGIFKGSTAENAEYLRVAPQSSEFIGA
Experiment [18] addresses Follistatin-related protein 3 (Homo sapiens) (UniProt O95633). Put plainly: FSTL3 binders on small-molecule microarrays, primary screen, biochemical, small-molecule microarray, 635 nm fluorescence (AID 1105).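 Also: score merges emission near 667 nm and signal to noise per printed spot across three slides.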 Particulars: FSTL3 binding, higher = more signal.
The target in experiment [19] is Dickkopf-related protein 1 (Homo sapiens) (UniProt O94907). Put plainly: DKK1 binders on small-molecule microarrays, primary screen, biochemical, small-molecule microarray, 635 nm fluorescence scan (AID 1106).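 Also: score merges emission near 667 nm with signal to noise over three replicate slides.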 Particulars: DKK1 binding, higher = more signal.
Sequence of Dickkopf-related protein 1 (Homo sapiens) (O94907 whole entry, looked up): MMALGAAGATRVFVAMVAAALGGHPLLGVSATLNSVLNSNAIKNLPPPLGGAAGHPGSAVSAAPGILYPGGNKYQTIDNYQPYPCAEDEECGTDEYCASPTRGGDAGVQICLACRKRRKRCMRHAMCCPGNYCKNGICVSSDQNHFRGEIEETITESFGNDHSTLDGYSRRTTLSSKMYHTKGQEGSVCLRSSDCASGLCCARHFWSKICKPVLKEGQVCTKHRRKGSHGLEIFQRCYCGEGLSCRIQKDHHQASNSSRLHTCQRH
In experiment [20] the test system is Inhibin beta A chain (activin A). Nature of the experiment: INHBA (activin A) binders on microarrays, primary screen, biochemical, small-molecule microarray, 635 nm fluorescence scan (AID 1107).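 Also: mouse activin A protein probed at 4.33 µg/mL on printed slides; score merges bound-protein fluorescence near 667 nm with spot signal-to-noise.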 As to conditions: small-molecule microarray binding, higher = more signal.

Active and inactive are the calls of the source.

Sequence of Torsin-1A-interacting protein 2 (Homo sapiens) (Q8NFQ8 whole entry, looked up): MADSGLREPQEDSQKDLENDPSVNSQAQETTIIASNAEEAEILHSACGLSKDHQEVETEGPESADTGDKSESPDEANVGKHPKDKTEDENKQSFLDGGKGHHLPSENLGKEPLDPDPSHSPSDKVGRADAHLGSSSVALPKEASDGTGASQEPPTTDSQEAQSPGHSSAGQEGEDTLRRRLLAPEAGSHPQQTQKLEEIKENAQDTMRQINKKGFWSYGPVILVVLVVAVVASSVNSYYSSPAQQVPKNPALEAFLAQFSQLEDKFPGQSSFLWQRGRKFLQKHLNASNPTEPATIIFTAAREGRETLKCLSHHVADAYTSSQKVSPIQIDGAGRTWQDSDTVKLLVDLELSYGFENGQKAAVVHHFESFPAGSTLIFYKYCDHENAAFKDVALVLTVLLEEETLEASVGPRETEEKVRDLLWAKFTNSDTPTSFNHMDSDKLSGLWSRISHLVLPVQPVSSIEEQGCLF
Sequence of Fibroblast growth factor 10 (Homo sapiens) (O15520 whole entry, looked up): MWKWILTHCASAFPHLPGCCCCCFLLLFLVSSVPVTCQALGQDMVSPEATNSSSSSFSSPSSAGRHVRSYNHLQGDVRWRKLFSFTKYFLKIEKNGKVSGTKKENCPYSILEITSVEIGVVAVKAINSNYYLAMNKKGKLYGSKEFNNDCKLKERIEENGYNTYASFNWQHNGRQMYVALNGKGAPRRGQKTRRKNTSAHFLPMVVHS
Sequence of Follistatin-related protein 3 (Homo sapiens) (O95633 whole entry, looked up): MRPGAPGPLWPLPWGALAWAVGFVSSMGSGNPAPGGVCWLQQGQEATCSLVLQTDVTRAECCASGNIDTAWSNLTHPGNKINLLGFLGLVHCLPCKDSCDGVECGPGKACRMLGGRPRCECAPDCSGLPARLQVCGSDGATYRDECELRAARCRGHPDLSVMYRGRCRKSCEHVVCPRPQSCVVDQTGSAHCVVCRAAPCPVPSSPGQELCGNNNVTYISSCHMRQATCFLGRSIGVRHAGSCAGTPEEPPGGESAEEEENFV

In the case of `COCCOC(=O)N1C(=O)[C@@]2(c3cc(C#CCC(C(=O)OC)C(=O)OC)ccc31)[C@H](c1ccccc1OCCO)N1[C@H](c3ccccc3)[C@H](c3ccccc3)OC(=O)[C@H]1[C@@H]2C(=O)Nc1nc2ccccc2s1`, the composite z-score in [1] is 1.5; in [5], 2.22; in experiment [7], 0.0416; in [8] it was 1.05; in experiment [9], 1.05; in experiment [10], 0.0632. In addition, the composite z-score in experiment [11] amounted to 1.46; in experiment [12], 0.514; in [13], 0.641; in [15] it was 1.33; in experiment [16], 1.14; in experiment [17] it was 0.692. Besides, the composite z-score in experiment [18] is 1.4; in [19] it was 0.785; in [20] it was 1.1. The z-score is -1.03 (inactive) in [2]; -0.573 (inactive) in experiment [3]; 1.95 (inactive) in experiment [4]; 4.28 (inactive) in [6]; -1.04 (inactive) in [14].
Turning to `CCCC[C@@H]1C[C@H]1[C@@H](NC(=O)c1ccco1)c1ccccc1`, the composite z-score in experiment [1] was -0.206; in experiment [5], -0.832; in experiment [7] it was -0.121; in experiment [8], -1.77; in experiment [9], -0.716; in experiment [10] it was -0.25. For the same compound, the composite z-score in experiment [11] was -1.69; in experiment [12], -0.145; in experiment [13], 1.01; in experiment [15], -1.01; in experiment [16] it was -1.31; in experiment [17], -2.01. For the same compound, the composite z-score in experiment [18] was -1.63; in experiment [19], -2.05; in experiment [20], 0.735. The z-score in [2] is -0.867 (inactive); in [3], -15.3 (active); in experiment [4], -0.0654 (inactive); in experiment [6], -1.61 (inactive); in experiment [14], 0.00344 (inactive).
As to `C[C@H]1C2[C@H](Cc3ccccc3)NC(=O)[C@]23C(=O)N[C@H](Cc2ccccc2)C(=O)N[C@H](Cc2ccccc2)C(=O)NC/C=C/CCC/C=C/C3[C@@H]2O[C@]12C` (stereo not given in full), the composite z-score was 0.786 in experiment [1]; 2.17 in experiment [5]; -0.241 in experiment [7]; 1.58 in experiment [8]; 0.62 in experiment [9]; -0.152 in experiment [10]. For the same compound, the composite z-score in experiment [11] is 1.17; in [12], -0.319; in experiment [13], -0.327; in experiment [15], 0.398; in experiment [16], 0.309; in [17], 0.17. Further, the composite z-score amounted to 1.4 in experiment [18], 0.54 in experiment [19] and 0.645 in experiment [20]. In addition, the z-score in [2] was 0.524 (inactive); in experiment [3], -1.84 (inactive); in experiment [4], 0.254 (inactive); in [6] it was 1.35 (inactive); in experiment [14], -0.549 (inactive).
On to `COc1ccc([Si](C)(C)[C@@H]2[C@@H](CCO)O[C@]3(C(=O)N(Cc4cccc(N(C=O)c5ccccc5)c4)c4ccccc43)[C@H]2C)cc1`, for which the composite z-score in experiment [1] was 1.12; in experiment [5], 0.745; in experiment [7] it was -0.0719; in [8] it was 0.145; in [9], 0.258; in experiment [10], -0.201. For the same compound, the composite z-score in experiment [11] is 0.883; in [12], 0.0396; in [13], 0.541; in experiment [15], -0.0644; in experiment [16], 0.364; in [17], -0.222. Besides, the composite z-score in experiment [18] is -0.0339; in [19], -0.0116; in [20], 1.03. In addition, the z-score was 1.35 (inactive) in experiment [2]; 0.946 (inactive) in [3]; 9.98 (active) in experiment [4]; 1.03 (inactive) in [6]; -2.49 (inactive) in [14].
As for `C=C(COC)C(=O)CC[C@H](OC(=O)c1cccnc1)c1ccccc1OCCO`, the composite z-score in experiment [1] is 1.56; in experiment [5], 1.47; in [7], 0.157; in [8], 1.15; in experiment [9], 1.15; in experiment [10], -0.0406. Besides, the composite z-score in experiment [11] worked out at 1.25; in experiment [12] it was 0.224; in [13] it was 0.561; in experiment [15] it was 1.12; in experiment [16], 0.844; in [17], 0.471. Moreover, the composite z-score in [18] is 1.27; in [19] it was 0.559; in experiment [20], 1.22. The z-score in experiment [2] was -2.31 (inactive); in experiment [3] it was -1.57 (inactive); in experiment [4], -0.278 (inactive); in experiment [6] it was 0.473 (inactive); in [14], 0.193 (inactive).
